Records with an inconclusive call do not appear. A call without a number means that no potency is given here. Calls of active or inactive are those of the source. Calls follow the shape of the dose curve; as a rule, active = well fitted cell-killing curve with a large enough effect in the repeat runs; inconclusive = weak or mixed curves, or effect the other way; inactive = flat fitted curve, though single readings scatter.
Potency is read from the fitted curve at half-maximal effect.

The nature of the experiment: qHTS assay to identify small molecule antagonists of the androgen receptor (AR) signaling pathway using the MDA cell line in the presence of 0.5 nM R1881 - cell viability counter screen (AID 1259242). Also: nearly all actives have a fitted effect of over 45% in size. The conditions noted are these: MDA-kb2 viability, CellTiter-Fluor protease fluorescence, 16 h; series mostly up to 92.4 µM. An excerpt: U.S. Tox21 Program National Center for Advancing Translational Sciences [NCATS] NIH Chemical Genomics Center [NCGC] U.S. Environmental Protection Agency [EPA] National Institutes of Environmental Health Sciences [NIEHS] National Toxicology Program [NTP] U.S. Food and Drug Administration [FDA] Tox21 Assay Overview: Androgen receptor (AR) is an important member of the nuclear receptor family. Its signaling plays a critical role in AR-dependent prostate cancer and other androgen related diseases. Considerable attention has been given in the past decades to develop methods to study and screen for the environmental chemicals that have the potential to interfere with metabolic homeostasis, reproduction, developmental and behavioral functions. Therefore AR binding assay for screening androgen antagonists can be used to identify potential endocrine disruptors. MDA-kb2 cells (from ATCC, deposited by Wilson et al.) were used to screen for AR inhibitors against Tox21 compound libraries. These cells are human breast carcinoma cells that were stably transfected with a luciferase reporter gene under control of the MMTV promoter that contains response elements for both androgen receptor (AR) and glucocorticoid receptor (GR). The current screening for identification of AR inhibitors against Tox21 libraries used lower concentration of (0.5 nM) R1881 as a stimulator. The cytotoxicity of the Tox21 compound libraries against MDA-kb2 cell line was tested by measuring live-cell protease activity using CellTiter-Fluor assay in the same wells.
Tox21 Assay Protocol Summary: MDA-kb2 cells (cells cultured without CO2) were dispensed at 3,000 cells/well in 4 uL of culture medium into white wall/solid-bottom 1536-well plates (Corning Life Sciences, Corning, NY) using a Multidrop Combi (ThermoFisher Scientific, Waltham, MA) dispenser. After the assay plates were incubated at a 37C and 0% CO2 for 5 hr, 23 nL of compounds dissolved in DMSO, positive controls or DMSO only was transferred to the assay plate by a Pintool station (Kalypsys, San Diego, CA). The transfer of compounds was followed by the addition of 1 uL of 0.5 nM (final concentration) agonist (R1881)/culture medium using a Flying Reagent Dispenser (FRD, Aurora Discovery, San Diego, CA). The plates were incubated at 37C and 0% CO2 for 16 hr. For cytotoxicity assay, 1 uL of CellTiter-Fluor reagent (Promega Corporation, Madison, WI) was added to each well using the FRD and after 30 min incubation at 37C and 0% CO2, The fluorescence intensity was measured using ViewLux plate reader (PerkinElmer, Shelton, CT).
For orientation: In qHTS, concentration-response curves come from the screen itself.
In the case of `CCCCC(=O)O[C@]1(C(=O)CO)[C@@H](C)C[C@H]2[C@@H]3CCC4=CC(=O)C=C[C@]4(C)[C@@]3(F)[C@@H](O)C[C@@]21C`, the Potency result was “inactive”.

As for `C=CC(C)(C)CC(=O)OC`, the Potency result was “inactive”.

Turning to `Oc1cc(O)c(Cl)cc1Cl`, the Potency entry is “inactive”.

For the molecule `CN1CCN(c2c(F)cc3c(=O)c(C(=O)O)cn4c3c2OCN4C)CC1`, the viability change, negative = cytotoxic is 0.172% [at 19 µM] (inactive).

As for `c1ccc(COCc2ccccc2)cc1`, the Potency entry is “inactive”.

With `COc1ccc(CCC(=O)c2c(O)cc(O[C@@H]3O[C@H](CO)[C@@H](O)[C@H](O)[C@H]3O[C@@H]3O[C@@H](C)[C@H](O)[C@@H](O)[C@H]3O)cc2O)cc1O`, the Potency entry was “inactive”.

As for `CC(=O)CC(c1ccc([N+](=O)[O-])cc1)c1c(O)c2ccccc2oc1=O` (stereo not given), the Potency result was “inactive”.

Take `NC(=O)N(O)[C@@H]1C=C[C@H](Oc2cccc(Oc3ccc(F)cc3)c2)C1`: the Potency result was “inactive”.

As for `CNC(=O)N(c1ccccc1)c1ccccc1`, the Potency result is “inactive”.

As to `CCCC(=O)O[C@]1(C(=O)COC(=O)CC)CC[C@H]2[C@@H]3CCC4=CC(=O)CC[C@]4(C)[C@H]3[C@@H](O)C[C@@]21C`, the viability change, negative = cytotoxic was 0.0902% [at 19 µM] (inactive).

As for `CCCCCCCC/C=C\CCCCCCCC(=O)OC(CO)CO`, the Potency result is “inactive”.

For the molecule `CCC(=O)OC/C=C/c1ccccc1`, the Potency result is “inactive”.

Take `CC(C)(C)CC(C)(C)c1ccc(OCCO)cc1`: the Potency was 48.3 µM (active).

For the molecule `N#C/C(=C1\SCC(c2ccccc2Cl)S1)n1ccnc1` (stereo not given), the Potency entry was “inactive”.

Take `CCCCN(CCCC)C(=S)SSC(=S)N(CCCC)CCCC`: the Potency entry is “inactive”.

Take `CC(C)CCCCCOC(=O)CCCCC(=O)OCCCCCC(C)C`: the Potency entry is “inactive”.

`C=CCOC(=O)/C=C\C(=O)OCC=C`: the Potency entry is “inactive”.

As for `CCC(C)(O)CCC=C(C)C` (stereo not given), the Potency entry was “inactive”.

As for `Cc1oncc1C(=O)Nc1ccc(C(F)(F)F)cc1`, the Potency entry is “inactive”.

For the molecule `Nc1ccc(S(=O)(=O)O)cc1`, the Potency entry was “inactive”.

Regarding `CC(C)CCCC(=O)O`, the Potency result is “inactive”.

Regarding `CCc1cccc(N(C)C(N)=Nc2cccc3ccccc23)c1`, the Potency result is “inactive”.

For the molecule `Cc1cc(C(=C2C=CC(=Nc3ccc(S(=O)(=O)O)cc3S(=O)(=O)O)C=C2)c2ccc(Nc3ccc(S(=O)(=O)O)cc3)cc2)ccc1N`, the Potency result was “inactive”.

For `COCCOC(=O)C1=C(C)NC(C)=C(C(=O)OC/C=C/c2ccccc2)C1c1cccc([N+](=O)[O-])c1` (stereo not given), the Potency result is “inactive”.

On to `COC(=O)c1cc(S(N)(=O)=O)ccc1OC`, for which the Potency entry was “inactive”.

For `CC1CC(=O)NN=C1c1ccc(NCC(C)(C)NCC(O)COc2cc(Cl)ccc2C#N)cc1` (stereo not given), the Potency result is “inactive”.

With `C=CC(=O)NCOCC(C)C`, the Potency entry is “inactive”.

On to `Cc1cc(O)c(C(C)C)cc1Cl`, for which the Potency entry was “inactive”.

On to `COc1ccccc1N=Nc1c(S(=O)(=O)O)cc2cc(S(=O)(=O)O)cc(NC(C)=O)c2c1O`, for which the Potency was 25.7 µM (active).

As to `COC(=O)CC(=O)C(C)(C)C`, the Potency result was “inactive”.

On to `OC/C(Br)=C(\Br)CO`, for which the Potency result is “inactive”.

For `CC(=O)OCC(=O)[C@@]12OC(C)(C)O[C@@H]1C[C@H]1[C@@H]3C[C@H](F)C4=CC(=O)C=C[C@]4(C)[C@@]3(F)[C@@H](O)C[C@@]12C`, the Potency result is “inactive”.

For the molecule `Nc1c(I)cc(I)c(C(=O)N(CCC(=O)O)c2ccccc2)c1I`, the Potency result is “inactive”.

On to `O=C(C(=O)c1ccccc1)c1ccccc1`, for which the Potency entry is “inactive”.

For the molecule `OC(CCCN1CCCCC1)(c1ccccc1)c1ccccc1`, the Potency result was “inactive”.

Regarding `CNC(=S)NC`, the Potency result was “inactive”.

With `N#C/C(=C1/SC[C@@H](c2ccc(Cl)cc2Cl)S1)n1ccnc1`, the Potency result was “inactive”.

Take `COc1ccc([C@@H]2Sc3ccccc3NC(=O)[C@@H]2O)cc1`: the Potency result is “inactive”.

With `O=C(CCCN1CCC(O)(c2ccc(Br)cc2)CC1)c1ccc(F)cc1`, the Potency entry is “inactive”.

Regarding `CO[Si](C)(OC)OC`, the Potency entry was “inactive”.

The values above are taken from PubChem BioAssay (Tox21).
